# The list is not random: actives were taken first. Their share in the collection is about 7.9%.
# KB-3-1 tox: KB-3-1 parental cell cytotoxicity | KB-3-1 viability, CellTiter-Glo ATP luminescence, 72 h | Potency, µM (series often up to 46.1 µM), most hits filed as cytotoxic | hit rate 1.4% among 400,000; note: % is set by controls: 0 for no effect and ±100 for the full control effect; nearly all actives have a fitted effect of over 60% in size
#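 Screening of KB-3-1 cells (DMEM, 10% FBS, phenol-red free) ran from lowest to highest compound concentration; after 72 h at 37 °C viability was read luminescently and curves fitted.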
# KB-V1 MDR tox: kills drug-selected multidrug resistant KB-V1 cells. KB-V1 MDR cells viability, CellTiter-Glo, 72 h. Potency, µM (top dose mostly 46.1 µM), usual class: cytotoxic. hit rate 3.4% among 400,000; note: % is set by controls: 0 for no effect and ±100 for the full control effect; nearly all actives have a fitted effect of over 60% in size
#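 KB-V1 cells (P-gp-expressing MDR subline of KB-3-1) in phenol-red-free DMEM with 10% FBS were exposed to library compounds over a concentration series for 72 h at 37 degrees C. Viability read by CellTiter-Glo luminescence; concentration-effect curves fitted after normalization.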
# MCF10A rereplic: DNA re-replication induction in MCF 10a cells; MCF 10A DNA re-replication, Hoechst nuclear intensity, 48 h; Potency, µM (series often up to 46.1 µM), without a hit: at the top dose activity, positive = re-replication, usual class: activators; hit rate 2.9% among 350,000; AID 624296; note: % of control where 0% means no effect; nearly all actives have a fitted effect of over 50% in size
# HT1080NT lethal: kills 2HG-producing HT-1080-NT fibrosarcoma cells | HT-1080-NT fibrosarcoma viability, CellTiter-Glo ATP luminescence, 48 h | Potency, µM (titrated, usually from 46.1 µM), without a hit: at the highest dose activity, negative = less viability, usual class: cytotoxic | hit rate 1.6% among 360,000 | AID 686970;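 note: NT is the 2HG producing partner of a matched IDH1 knockdown line; 0% = DMSO-treated cells and -100% = media-only wells without cells; nearly all actives have a fitted effect of over 55% in size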
#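 Viability of the 2HG-overproducing fibrosarcoma line after 48 hours of compound exposure at 37 degrees C was determined by luminescence with CellTiter-Glo, and concentration-effect curves were then fitted and categorized.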
# HT1080 IDH1KD tx: toxicity to HT-1080 IDH1 knockdown cells (counter line); Potency, µM (top dose mostly 46.1 µM), inactives show at the top dose activity, negative = toxicity, actives largely listed as cytotoxic; HT-1080 IDH1 knockdown viability, ATP luminescence, 48 h; hit rate 2% among 360,000;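 note: 0% = DMSO wells and -100% = cell-free medium wells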
#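 IDH1KD HT-1080 cells, 750/well, RPMI + 5% FBS; compound pinned after 2 h settling; 48 h, 37 °C; CellTiter-Glo luminescence; % activity normalised to DMSO and no-cell wells; curves fitted, classed by r2 and efficacy.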
# SW480 rerep: inducers of DNA re-replication in SW480 colon cancer cells. SW480 DNA re-replication, Hoechst DNA content imaging, 48 h. hit rate 1.8% among 340,000. Potency, µM (series often up to 46.1 µM), for inactives: top-dose re-replication activation, usual class: activators. AID 624297; note: % of control where 0% means no effect; nearly all actives have a fitted effect of over 55% in size
#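 Image-based read-out: total Hoechst fluorescence of nuclei (405 nm excitation, 500-530 nm emission), with hits raising the fraction of high-intensity nuclei. SW480 colon cells incubated 48 hr with compounds at 37 C.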
# Numbers without * were called inactive; i = inactive; ? = inconclusive; . = no result given; ! = not active in a repeat; [ ] = another dose, or the depositor's remark. Calls come from the whole dose curve; as a rule, active = well fitted curve in the direction sought with a large enough effect; inconclusive = small, poorly fitted or top-dose-only effect, or another doubt; inactive = no such curve, though single readings can be large; an effect the other way counts as inactive or inconclusive. Potency is the fitted concentration of half-maximal effect.
SMILES,KB-3-1 tox,KB-V1 MDR tox,MCF10A rereplic,HT1080NT lethal,HT1080 IDH1KD tx,SW480 rerep
COc1ccc(NC(=O)c2ccc3[nH]c(C)c(C)c3c2)c(OC)c1,i,i,18.3%,-4.4%,-20.1%,4.7%
COc1cccc(CN(C(=O)COc2ccc(Cl)c(C)c2)C2CCS(=O)(=O)C2)c1 (stereo not given),i,i,.,.,.,.
O=C(c1ccccc1NS(=O)(=O)c1ccc2c(c1)OCCO2)N1CCOCC1,i,i,6.51µM*,3.1%,3.1%,11.6µM*
O=C1CSC2(C(=O)N(Cc3cccc(F)c3)c3ccccc32)N1c1cccc(C(F)(F)F)c1 (stereo not given),?,13µM*,.,.,.,.
COc1ccc(C2C(C(=O)Nc3ccccc3)=C(C)Nc3nc(-c4ccccc4)nn32)cc1OC (stereo not given),i,i,.,.,.,.
C=C(CC)C(=O)c1ccc(OCC(=O)O)c(Cl)c1Cl,i,i,18.8µM*!,18.4µM*,23.1µM*,?
COc1ccc(Nc2cc(C)nc3ccc(OC)cc23)cc1,i,?,22.8%,?,?,17.5%
Cc1ccc(NC(=O)c2cc(NC(=O)c3ccccc3C(=O)O)ccc2N2CCCCC2)cc1,i,i,-54.1%,-6.5%,2.9%,-14.7%
CCCNC(=O)C[C@@H]1C[C@H]2c3cc(NC(=O)c4ccc5c(c4)OCO5)ccc3O[C@H]2[C@@H](CO)O1,i,i,.,8.0%,7.0%,.
CN(C)CCNC(=O)c1ccccc1,i,i,-3.6%,0.2%,1.1%,-8.5%
Clc1ccccc1-c1nnc2sc(-c3ccc4c(c3)OCO4)nn12,20.6µM*,8.2µM*,?,?,?,6.51µM*
O=C(NCCc1csc(-c2cccc(F)c2)n1)C(=O)Nc1cc(F)ccc1F,i,i,.,.,.,.
COc1ccc(-c2cn3c(C)c(C(=O)NCCN4CCOCC4)sc3n2)cc1,i,11.6µM*,-6.1%,1.3%,0.3%,-6.6%
COC(=O)[C@]12CCCCC=C1N(Cc1cccc3ccccc13)C(=O)[C@H](CC(=O)NCc1ccc(OC)c(OC)c1)C2,5.8µM*,?,.,?,?,.
O=C(O)c1ccc(N/N=C/c2cc3cc4c(cc3nc2Cl)OCCO4)cc1,i,i,13µM*,-1.0%,-2.8%,?
NC(=O)c1c(NC(=O)c2nc(SCc3ccccc3F)ncc2Cl)sc2c1CCCC2,i,i,.,.,.,.
COc1cc2c3nnc(-c4ccccc4)c-3cn(Cc3ccc(F)cc3)c2cc1OC,i,i,?,18.4µM*,20.6µM*,18.4µM*
O=[N+]([O-])c1cnn(-c2nc(-c3ccco3)cc(C(F)(F)F)n2)c1,i,i,14.7%,23.8%,13.1%,18.4µM*
O=S(=O)(c1ccc(NC(=S)NCCC(c2ccccc2)c2ccccc2)cc1)N1CCOCC1,?,?,5.17µM*,-27.0%,?,?
Cc1ccc(-c2nnn(CC(=O)N(c3ccc4c(c3)OCCO4)C(C(=O)NCC3CCCO3)c3ccc(F)cc3)n2)o1 (stereo not given),i,i,?,-4.7%,-0.5%,16.4µM*
O=C(Cc1ccccc1)NNc1ccc2ccccc2c1,?,i,15.7%,?,3.66µM*,-7.9%
N#Cc1cccc(N2[C@@H](Cc3cc4ccccc4n3Cc3ccccc3)COC[C@H]2Cc2ccc3ccccc3c2)c1,i,i,.,6.9%,8.9%,.
Cc1ccc(N(Cc2cc3cccc(C)c3[nH]c2=O)S(=O)(=O)c2ccccc2)c(C)c1,i,i,1.5%,0.9%,5.1%,-0.9%
CCOC(=O)c1cc(C)sc1NC(=O)CSC1=NCCS1,i,i,20.6µM*,-11.8%,-3.3%,?
COc1ccc(OC)c(C2=NOC(C(=O)NCc3cccs3)C2)c1 (stereo not given),20.6µM*,?,?,-29.7%,?,?
SMILES,KB-3-1 tox,KB-V1 MDR tox,MCF10A rereplic,HT1080NT lethal,HT1080 IDH1KD tx,SW480 rerep
C/C(=N\Nc1cccc2cccnc12)c1ccc(N)cc1,i,i,19.9%,-10.5%,-8.0%,?
COc1ccc(CCNC(=O)/C=C/c2ccc(S(=O)(=O)N3CCOCC3)cc2)cc1,i,i,7.9%,-3.6%[9.24 µM],-0.8%,4.11µM*
CC1(C)N=C(N)N=C(N)N1c1cccc(CC(=O)Nc2ccccc2)c1,i,i,.,9.2µM*,3.26µM*,.
CCCCOC(=O)Nc1nc(C)c(C(=O)OCC)s1,i,11.6µM*,-8.2%,3.9%,6.6%,-6.7%
CCCCC1S/C(=N/N=C/c2ccc(OC)cc2)N(Cc2ccc(OC)cc2)C1=O (stereo not given),i,8.2µM*,2.3%,-3.2%,-3.3%,?
O=C(CNC(=O)c1ccco1)N/N=C/c1cc(Br)ccc1O,?,?,?,?,25.9µM*,?
Cc1nc2c(c(C)nn2-c2ccccc2)c(C)c1CCC(=O)Nc1ccccc1,i,i,.,.,.,.
CCN(CC)c1cc(C)c(/C=C/c2ccnc3ccccc23)cc1C,11.6µM*,?,.,.,.,.
CCCCc1ccc(NC(=S)NCc2cccnc2)cc1,?,14.6µM*,?,16.1%,12.1%,-16.8%
CCCC(=O)O[C@]1(C(=O)CCl)[C@@H](C)C[C@H]2[C@@H]3CCC4=CC(=O)C=C[C@]4(C)[C@@]3(F)C(=O)C[C@@]21C,i,13µM*,?,-0.5%,-15.9%,-2.8%
CNC(=O)c1ccc(CN(C)C(=O)/C=C/c2ccc(S(=O)(=O)N3CCCCCC3)cc2)cc1,i,i,.,-7.2%,-16.8%,.
Cc1ccc(C)c(N2CCN(C(=O)CCCN3C(=S)NC(C)(C)CC3C)CC2)c1 (stereo not given),20.6µM*,?,7.7%,?,?,-0.7%
O=C(N/N=C/c1cc(Cl)ccc1O)c1ccccc1Br,?,?,12.1%,?,9.2µM*,6.51µM*
CCOC(=O)c1ccc(Nc2nc(N)c3cc(OC)c(OC)cc3n2)cc1,i,i,20.6µM*,-2.1%,-0.3%,?
COc1cccc(-c2csc(N3CCN(C(=S)Nc4ccccc4)CC3)n2)c1,i,i,4.0%,22.4µM*,-0.4%[9.24 µM],3.5%
CC1CCN(C(=O)c2cc3c(=O)n(C)c4cc(Cl)ccc4c3s2)CC1,i,i,.,.,.,.
CC(NC(=O)c1cc(-c2ccc(Cl)cc2)on1)c1ccccc1 (stereo not given),?,i,.,.,.,.
COc1cc(NC(=O)Nc2nc(C(N)C(C)C)cs2)cc(OC)c1OC (stereo not given),i,i,.,16.4µM*,?,.
COc1cc(C(=O)O)cc(NC(=O)c2cccs2)c1OC,i,?,7.5%,12.1%,13.8%,0.4%
Cc1ccc2[nH]c(=O)c(CN(c3cccc(C)c3C)S(=O)(=O)c3ccccc3)cc2c1,6.51µM*,?,?,22.4%,?,21.5%

# Screening results: PubChem, National Center for Advancing Translational Sciences (NCATS)
